Experimental data taken from paper PMC4336329 (PLoS ONE, 2015).
In all, about 310,000 compounds went through this assay and about 14,000 (4.5%) showed an effect of 50% or more. Effects have a minus sign here. The sample holds strong results, similar compounds and a random draw of the others, so the mix is not that of the screen.

biological target: human ether-à-go-go-related gene (hERG) potassium channel (human, UniProt Q12809); experiment: primary screen, population patch clamp on CHO cells stably expressing hERG; higher = less effect of the substance
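Further: peak tail current of the secondary pulse compared with the same well before compound.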

Chain of human ether-à-go-go-related gene (hERG) potassium channel (Q12809 whole entry, looked up): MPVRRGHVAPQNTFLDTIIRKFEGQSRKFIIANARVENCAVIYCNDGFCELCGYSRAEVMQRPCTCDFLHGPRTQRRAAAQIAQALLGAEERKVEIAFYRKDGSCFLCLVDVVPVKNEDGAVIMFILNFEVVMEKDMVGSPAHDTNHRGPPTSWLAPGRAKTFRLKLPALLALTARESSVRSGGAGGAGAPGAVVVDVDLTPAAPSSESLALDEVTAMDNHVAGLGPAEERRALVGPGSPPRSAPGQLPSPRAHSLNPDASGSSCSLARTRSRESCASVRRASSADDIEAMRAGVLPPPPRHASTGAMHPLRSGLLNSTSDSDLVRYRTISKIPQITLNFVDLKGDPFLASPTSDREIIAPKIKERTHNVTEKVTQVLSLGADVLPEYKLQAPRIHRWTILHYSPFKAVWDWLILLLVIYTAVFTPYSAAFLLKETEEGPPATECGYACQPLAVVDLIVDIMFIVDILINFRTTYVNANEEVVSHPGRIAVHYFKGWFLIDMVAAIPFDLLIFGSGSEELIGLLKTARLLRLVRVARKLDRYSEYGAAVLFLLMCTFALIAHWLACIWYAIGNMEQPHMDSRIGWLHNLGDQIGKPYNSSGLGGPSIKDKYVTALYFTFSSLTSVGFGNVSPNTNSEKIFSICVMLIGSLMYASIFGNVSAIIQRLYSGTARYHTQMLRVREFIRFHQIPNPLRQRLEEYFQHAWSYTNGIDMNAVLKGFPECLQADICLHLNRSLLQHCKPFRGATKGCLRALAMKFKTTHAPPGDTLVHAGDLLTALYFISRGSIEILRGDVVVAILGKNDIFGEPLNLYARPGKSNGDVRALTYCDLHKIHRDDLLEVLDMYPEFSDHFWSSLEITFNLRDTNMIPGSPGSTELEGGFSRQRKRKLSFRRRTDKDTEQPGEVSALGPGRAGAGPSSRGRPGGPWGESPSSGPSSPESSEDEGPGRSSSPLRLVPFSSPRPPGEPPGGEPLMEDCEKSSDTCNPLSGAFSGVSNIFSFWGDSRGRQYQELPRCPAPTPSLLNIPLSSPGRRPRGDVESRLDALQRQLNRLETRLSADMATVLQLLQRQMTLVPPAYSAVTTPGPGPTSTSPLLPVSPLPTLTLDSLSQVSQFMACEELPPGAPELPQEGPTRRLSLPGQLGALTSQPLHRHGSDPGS

Row | Structure (SMILES) | hERG current change (%, negative = inhibition) at 10uM [%]
1 | Cc1ccc(/C=N/Nc2cc(C)nc(N3CCOCC3)n2)cc1 | 17.5
2 | CCc1nc2c3cnn(-c4cc(Cl)ccc4C)c3ncn2n1 | 5.24
3 | CSc1cccc(NC(=S)NCCCN2CCN(c3ccc(F)cc3)CC2)c1 | -66.7
4 | Cc1ccc(S(=O)(=O)Oc2ccc(/C=N/N=C3/NC(=O)C(CC(=O)O)S3)cc2)cc1[N+](=O)[O-] (centres unmarked) | 24
5 | CCCCN(C(=O)CNC(=O)c1ccco1)C(C(=O)NC1CCCC1)c1ccc(OC)cc1 (centres unmarked) | -20.1
6 | Cc1ccc(C(=O)O)cc1S(=O)(=O)N1CCC(C(=O)O)CC1 | -4.77
7 | COCCCNC(=O)CN(c1ccc(Cl)c(Cl)c1)S(C)(=O)=O | -10.9
8 | C=CCC1(Nc2ccccc2)CC(C)N(C)CC1C.O=C(O)C(=O)O (centres unmarked) | -21.1
9 | O=C(O)C1=CC[C@@H](c2ccc(Cl)cc2)N(S(=O)(=O)c2ccc(Cl)cc2)[C@H]1c1ccc(F)cc1 | 4.97
10 | Cc1ccc(C)c(S(=O)(=O)N2CCN(C(=O)c3ccc(OCc4c(C)noc4C)cc3)CC2)c1 | -21.9
11 | CCN(CC)c1ccc(CNc2nc3ccccc3n2C)cc1 | -49.7
12 | O=C(O)c1ccc2c(c1Sc1ccccc1)C(=O)c1ccccc1C2=O | -4.82
13 | O=C(O)CCC1(c2ccccc2)NC(=O)NC1=O (centres unmarked) | 2.53
14 | Cc1cc(C)c(C)c(S(=O)(=O)N2CCC(C(=O)NCCCN3CCCC3=O)CC2)c1C | -70
15 | CCOC(=O)c1cc(-c2ccc(N3CCOCC3)cc2)nn1-c1ccccc1C(=O)O | 5.59
16 | CCCCN(C)CCNC(=O)CCn1nc(-c2ccc(C)cc2)ccc1=O | -83.4
17 | O=C1[C@@H]2C(Cc3ccc(O)cc3)NC3(C(=O)Nc4ccc(F)cc43)[C@@H]2C(=O)N1c1ccc(F)cc1 (some centres unmarked) | 10.1
18 | CN(CC(=O)Nc1cccc(F)c1)C(=O)c1ccncc1 | 4.28
19 | Cn1cc(CN2CCC(n3nccc3NC(=O)c3ccccc3Cl)CC2)c2ccccc21 | -68.6
20 | CC(=O)c1cccc(CN2CCC(CO)(CCOc3ccccc3)CC2)c1 | -41.5

Row | Structure (SMILES) | hERG current change (%, negative = inhibition) at 10uM [%]
21 | Cc1cc2[nH]c(=O)c(=O)[nH]c2cc1S(=O)(=O)Nc1cccc(Cl)c1C | -0.165
22 | CCN(CC(=O)Nc1c(F)cccc1F)C(=O)C1CC1 | 3.28
23 | CCOC(=O)C1(CCCc2ccccc2)CCN(C(=O)c2cnn(CC)c2)CC1 | -64.2
24 | Cc1cc(C(=O)CSc2ncn[nH]2)c(C)n1-c1cccc(S(=O)(=O)N2CCOCC2)c1 | -28.5
25 | CC(=O)Nc1ccc2c(c1)nc(CCN1CCN(c3ccccn3)CC1)n2C | 18.6
26 | CCc1ccccc1NC(=O)c1cc2ncc(Br)cn2n1 | 9.22
27 | COc1ccc(C2C(C#N)=C(N)OC3=C2C(=O)CC(C)(C)C3)cc1Cn1nc(C)c([N+](=O)[O-])c1C (centres unmarked) | -50.6
28 | COc1ccc(CSc2nnnn2C)cc1F | -6.74
29 | CCc1ccc(NS(=O)(=O)c2ccc3[nH]cc(C(=O)NCC4CCCO4)c(=O)c3c2)cc1 (centres unmarked) | 15.4
30 | COc1cc(NC(=O)CN(C)S(=O)(=O)c2ccc(-c3ccc(=O)[nH]n3)s2)cc(OC)c1 | -5.53
31 | COc1ccc(NC(=O)CCC(=O)Nc2ccc3nc(N4CCOCC4)cc(C)c3c2)c(OC)c1 | 16.5
32 | CC(CCc1ccccc1)NC(=S)NC1CCCCC1 (centres unmarked) | 12
33 | CCN1CCN(c2oc(-c3ccc(OC)cc3)nc2C#N)CC1 | -45.6
34 | COCCn1c(SCC(=O)N2CCC(C)CC2)nc2ccccc2c1=O | -62.8
35 | CN(CCCNC(=O)c1cccn2c(=O)c3ccccc3nc12)Cc1ccccc1 | -74.1
36 | CCCc1ccc(Oc2cc(N3CCOCC3)nc(-c3ccccc3)n2)cc1 | 21.5
37 | CC(C)N1CCc2c(sc(NC(=O)CCc3ccccc3)c2C(N)=O)C1.Cl | -57.2
38 | Cc1ccc(C)c(NC(=S)N2CCN(c3cccc(C(F)(F)F)c3)CC2)c1 | 7.13
39 | CNC(=S)N/N=C/c1cn(CCOc2cccc(OC)c2)c2ccccc12 | 3.42
40 | CC(C)(C)c1ccc(S(=O)(=O)NCc2ccc(C(=O)NCC3CCCO3)cc2)cc1 (centres unmarked) | 13.8

Row | Structure (SMILES) | hERG current change (%, negative = inhibition) at 10uM [%]
41 | NC(=O)c1ccccc1NC(=O)CSc1cn[nH]n1 | 13.2
42 | CCOc1cc(CN2CCN(c3cccc(C(F)(F)F)c3)CC2)ccc1O | -73
43 | Cc1ccc(N2CC(C(=O)N3CCC4(CC3)CC(=O)c3ccccc3O4)CC2=O)cc1 (centres unmarked) | -71.6
44 | COc1ccc(C(=O)Nc2cc(C)c3c(=O)oc4ccccc4c3n2)cc1 | 7.49
45 | O=C(NCc1ccco1)c1ccc(COc2ccc(Cl)cc2)cc1 | 0.911
46 | Brc1ccc(-n2cccc2/C=N/n2cnnc2)cc1 | -25.1
47 | COc1ccc(Br)c(C(=O)Nc2ccc(F)cc2)c1 | -0.956
48 | O=C(OCC(O)CN1CCCCC1)C12CC3CC(CC(C3)C1)C2 (centres unmarked) | -16.3
49 | CC(=O)Nc1ccc(-c2csc(NNC(=O)c3ccccc3)n2)cc1 | 24.7
50 | COc1ccc(C2C(C(=O)N3CCCC3)c3cc(OC)c(OC)cc3C(=O)N2C)cc1OC (centres unmarked) | 0.414
51 | Cc1ccc(-c2nc(CS(=O)(=O)CC(=O)N3CCc4ccccc4C3)c(C)o2)cc1 | -16
52 | CCOC(=O)C1(CCc2ccccc2)CCN(Cc2ccc(C(=O)OC)cc2)CC1 | -91.8
53 | Cc1cc(Br)ccc1OCCCCNCCO.O=C(O)C(=O)O | -28.1
54 | CCNC(=O)NC(=O)C(C)Oc1ccc(C(=O)OC)cc1 (centres unmarked) | 3.92
55 | Cc1cc(NC(=O)Nc2ccc(Cl)cc2)n(C(C)(C)C)n1 | 17.7
56 | COCCn1c(SCc2nc3ccccc3c(=O)[nH]2)nnc1-c1ccncc1 | -4.64
57 | O=C(NCc1cccnc1)c1nc(-c2ccccc2)n(-c2ccccc2)n1 | -14.7
58 | CCOCc1cc(CN2CCC(CCC(=O)NC3CC3)CC2)ccc1OC | -62.1
59 | COc1ccc(CC2(CO)CCN(C(C)COc3ccccc3)CC2)cc1 (centres unmarked) | -82
